This passage reports composite z-score and z-score results from PubChem BioAssay.

Assay [1] can be described thus: small molecules captured by biotinylated probe aFSTL3 – biochemical, small-molecule microarray, fluorescence 635/667, stem cell growth factor project, primary screen (AID 1064).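 Note: measures binding of the biotinylated anti-FSTL3 antibody to printed compounds.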 To be noted: higher = more signal.
Assay [2] can be described thus: binders from COS7 lysate, DM2A8 probe, primary screen, torsin A project, cell lysate, small-molecule microarray, fluorescence 635/667 (AID 1065). The note with it: higher = more signal, COS7 lysate expressing mutant human TOR1A.
Assay [3] is described as follows: small molecules captured by biotinylated probe aFGF2 – biochemical, small-molecule microarray, fluorescence 635/667, stem cell growth factor project, primary screen (AID 1067).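 Note: measures binding of biotinylated aFGF2 protein to printed compounds on slides; z-score merges feature fluorescence and signal-to-noise across triplicate slides.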 To be noted: higher = more signal.
The nature of assay [4]: small molecules captured by biotinylated probe aFGF10 – biochemical, small-molecule microarray, fluorescence 635/667, stem cell growth factor project, primary screen (AID 1071).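 Note: score merges 667 nm spot intensity and signal to noise from triplicate slides.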 To be noted: higher = more signal.
Assay [5] concerns the target Neurogenic locus notch homolog protein 2 (Homo sapiens) (UniProt Q04721). The assay can be described thus: small molecules binding Notch2 protein – biochemical, small-molecule microarray, 635 nm fluorescence, stem cell growth factors, primary screen (AID 1073). To be noted: higher = more signal.
For assay [6], the target named is Pro-neuregulin-1, membrane-bound isoform (Homo sapiens) (UniProt Q02297). Kind of assay: small molecules binding neuregulin-1 protein – biochemical, small-molecule microarray, fluorescence 635/667, psychiatric disease protein project, primary screen (AID 1075).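 Note: score combines 667 nm spot fluorescence with signal to noise.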 The note with it: NRG1 binding, 635 nm fluorescence, higher = more signal.
Pro-neuregulin-1, membrane-bound isoform (Homo sapiens), sequence (Q02297 whole entry, looked up, the tested form may be a part, canonical isoform): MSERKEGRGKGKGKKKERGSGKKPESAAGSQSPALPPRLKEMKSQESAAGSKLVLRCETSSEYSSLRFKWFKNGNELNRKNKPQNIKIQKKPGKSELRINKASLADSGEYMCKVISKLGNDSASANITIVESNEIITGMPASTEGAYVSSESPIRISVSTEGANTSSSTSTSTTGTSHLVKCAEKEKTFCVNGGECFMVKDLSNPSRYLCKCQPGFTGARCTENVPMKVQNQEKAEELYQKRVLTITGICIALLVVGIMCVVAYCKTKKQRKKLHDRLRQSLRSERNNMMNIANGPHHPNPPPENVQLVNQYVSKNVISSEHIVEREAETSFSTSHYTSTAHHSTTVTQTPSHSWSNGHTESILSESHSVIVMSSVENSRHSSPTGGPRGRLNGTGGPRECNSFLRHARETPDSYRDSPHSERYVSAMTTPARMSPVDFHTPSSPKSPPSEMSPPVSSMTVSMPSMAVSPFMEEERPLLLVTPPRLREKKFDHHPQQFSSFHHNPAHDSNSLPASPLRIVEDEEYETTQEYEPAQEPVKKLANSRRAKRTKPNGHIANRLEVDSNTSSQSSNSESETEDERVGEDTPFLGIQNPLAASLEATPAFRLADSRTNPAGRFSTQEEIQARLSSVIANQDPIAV
In assay [7] the test system is Neuregulin-1 EGF-like domain. Kind of assay: small molecules binding NRG1 EGF domain – biochemical, small-molecule microarray, 635 nm fluorescence, primary screen (AID 1081).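 Note: binding of the protein to compounds printed on small-molecule microarray slides.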 To be noted: higher = more signal.
A short description of assay [8]: FRG1 expression reporter modulators in myotubes – cell-based, C2C12 myotubes, firefly/Renilla luciferase, luminescence, FRG1 inhibition for FSHD, primary screen (AID 1084). To be noted: FRG1 promoter luciferase, higher = more signal, called active from +8 up or from −8 down.
Assay [9] is described as follows: small molecules captured by biotinylated probe aFST – biochemical, small-molecule microarray, fluorescence 635/667, stem cell growth factor project, primary screen (AID 1086).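 Note: score merges 667 nm fluorescence with signal-to-noise of each printed compound spot.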 The note with it: higher = more signal.
Assay [10] can be described thus: binders of probe aHhip on microarray, primary screen, stem cell growth factor project, biochemical, small-molecule microarray, fluorescence 635/667 (AID 1087).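 Note: score merges spot fluorescence at 667nm with spot signal to noise ratio.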 The note with it: higher = more signal.
Assay [11] relates to PRMT1 (protein arginine N-methyltransferase 1). The assay can be described thus: small molecules binding arginine methyltransferase PRMT1 – biochemical, small-molecule microarray, 635 nm fluorescence, primary screen (AID 1088).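 Note: binding of Prmt1 protein to compounds spotted on small-molecule microarray slides.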 To be noted: higher = more signal.
A short description of assay [12]: growth effects on S. cerevisiae YJM789 – YJM789 clinical isolate, OD600, 24 h, basal, primary screen (AID 1089).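 Note: growth of clinical yeast isolate S. cerevisiae YJM 789 seeded 1000 cells per well; test concentration not given here.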 The note with it: higher = more signal, called active from +8 up or from −8 down.
A short description of assay [13]: S. pombe growth modifiers, basal conditions – strain 972, OD600, 24 h, no modulator, primary screen (AID 1090).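 Note: basal condition with compound alone and no growth modifier present; test concentration not given here.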 To be noted: S. pombe 972 growth, higher = more signal, called active from +8 up or from −8 down.
Assay [14] can be described thus: budding yeast growth modifiers under rapamycin – strain BY4716, OD600, 96 h, primary screen (AID 1091). Note: test concentration not given here. The note with it: S. cerevisiae BY4716 + rapamycin, higher = more signal, called active from +8 up or from −8 down.
For assay [15], the target named is Torsin-1A-interacting protein 2 (Homo sapiens) (UniProt Q8NFQ8). The assay can be described thus: small molecules binding lysate-expressed LULL1 – cell lysate, human LULL1 lysate, 635/667 nm fluorescence, primary screen (AID 1092).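 Note: probe is lysate of COS7 cells overexpressing human LULL1; score merges per-feature 667 nm fluorescence with signal-to-noise.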 The note with it: small-molecule microarray, hLULL1 lysate binding, 635 nm fluorescence; higher = more signal.
Torsin-1A-interacting protein 2 (Homo sapiens), sequence (Q8NFQ8 whole entry, looked up): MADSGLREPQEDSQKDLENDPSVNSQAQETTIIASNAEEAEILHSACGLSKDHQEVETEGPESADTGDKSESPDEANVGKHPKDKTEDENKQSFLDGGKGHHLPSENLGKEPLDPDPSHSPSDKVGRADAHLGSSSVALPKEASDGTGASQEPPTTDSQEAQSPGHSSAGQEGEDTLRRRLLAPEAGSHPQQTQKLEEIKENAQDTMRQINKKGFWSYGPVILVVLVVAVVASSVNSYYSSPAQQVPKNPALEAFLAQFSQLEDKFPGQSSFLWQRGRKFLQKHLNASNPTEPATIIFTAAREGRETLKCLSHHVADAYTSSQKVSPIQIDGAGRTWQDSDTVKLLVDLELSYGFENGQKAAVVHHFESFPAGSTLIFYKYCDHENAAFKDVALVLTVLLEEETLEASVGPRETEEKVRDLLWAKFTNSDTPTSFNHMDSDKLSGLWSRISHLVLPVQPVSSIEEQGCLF
Assay [16] in a line: optical density change of DRC41 E. coli – strain DRC41, OD650, 24 h, E. coli filamentation project, primary screen (AID 1093).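 Note: MC1000 strain lacking acrAB efflux and sulA so SOS filamentation is blocked; test concentration not given here.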 To be noted: E. coli DRC41 growth, higher = more signal, called active from +8 up or from −8 down.
Assay [17] is described as follows: probe aLefty2 binding to arrayed compounds – biochemical, biotinylated probe, 635/667 nm fluorescence, primary screen (AID 1094).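 Note: score merges spot fluorescence near 667 nm with spot signal-to-noise ratio.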 The note with it: small-molecule microarray, higher = more signal.
Assay [18] deals with Noggin (protein binding on small-molecule microarray). Kind of assay: small molecules binding Noggin protein – biochemical, 635/667 nm fluorescence, primary screen (AID 1095).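 Note: score merges 667 nm feature fluorescence with signal to noise over triplicate slides.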 To be noted: 635 nm fluorescence, higher = more signal.
In assay [19] the target is Neurogenic locus notch homolog protein 3 (Homo sapiens) (UniProt Q9UM47). The assay can be described thus: small molecules binding NOTCH3 protein – biochemical, 635/667 nm fluorescence, primary screen (AID 1096). The note with it: small-molecule microarray, 635 nm fluorescence, higher = more signal.
Assay [20] is described as follows: probe aEGFR binding to arrayed compounds – biochemical, biotinylated probe, 635/667 nm fluorescence, primary screen (AID 1097).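 Note: probe is a biotinylated anti-EGFR antibody binding compounds printed on slides; score combines fluorescence near 667 nm and signal to noise of each spot.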 The note with it: small-molecule microarray, higher = more signal.

Active and inactive are the calls of the source.

Neurogenic locus notch homolog protein 2 (Homo sapiens), sequence (Q04721 whole entry, looked up, canonical isoform): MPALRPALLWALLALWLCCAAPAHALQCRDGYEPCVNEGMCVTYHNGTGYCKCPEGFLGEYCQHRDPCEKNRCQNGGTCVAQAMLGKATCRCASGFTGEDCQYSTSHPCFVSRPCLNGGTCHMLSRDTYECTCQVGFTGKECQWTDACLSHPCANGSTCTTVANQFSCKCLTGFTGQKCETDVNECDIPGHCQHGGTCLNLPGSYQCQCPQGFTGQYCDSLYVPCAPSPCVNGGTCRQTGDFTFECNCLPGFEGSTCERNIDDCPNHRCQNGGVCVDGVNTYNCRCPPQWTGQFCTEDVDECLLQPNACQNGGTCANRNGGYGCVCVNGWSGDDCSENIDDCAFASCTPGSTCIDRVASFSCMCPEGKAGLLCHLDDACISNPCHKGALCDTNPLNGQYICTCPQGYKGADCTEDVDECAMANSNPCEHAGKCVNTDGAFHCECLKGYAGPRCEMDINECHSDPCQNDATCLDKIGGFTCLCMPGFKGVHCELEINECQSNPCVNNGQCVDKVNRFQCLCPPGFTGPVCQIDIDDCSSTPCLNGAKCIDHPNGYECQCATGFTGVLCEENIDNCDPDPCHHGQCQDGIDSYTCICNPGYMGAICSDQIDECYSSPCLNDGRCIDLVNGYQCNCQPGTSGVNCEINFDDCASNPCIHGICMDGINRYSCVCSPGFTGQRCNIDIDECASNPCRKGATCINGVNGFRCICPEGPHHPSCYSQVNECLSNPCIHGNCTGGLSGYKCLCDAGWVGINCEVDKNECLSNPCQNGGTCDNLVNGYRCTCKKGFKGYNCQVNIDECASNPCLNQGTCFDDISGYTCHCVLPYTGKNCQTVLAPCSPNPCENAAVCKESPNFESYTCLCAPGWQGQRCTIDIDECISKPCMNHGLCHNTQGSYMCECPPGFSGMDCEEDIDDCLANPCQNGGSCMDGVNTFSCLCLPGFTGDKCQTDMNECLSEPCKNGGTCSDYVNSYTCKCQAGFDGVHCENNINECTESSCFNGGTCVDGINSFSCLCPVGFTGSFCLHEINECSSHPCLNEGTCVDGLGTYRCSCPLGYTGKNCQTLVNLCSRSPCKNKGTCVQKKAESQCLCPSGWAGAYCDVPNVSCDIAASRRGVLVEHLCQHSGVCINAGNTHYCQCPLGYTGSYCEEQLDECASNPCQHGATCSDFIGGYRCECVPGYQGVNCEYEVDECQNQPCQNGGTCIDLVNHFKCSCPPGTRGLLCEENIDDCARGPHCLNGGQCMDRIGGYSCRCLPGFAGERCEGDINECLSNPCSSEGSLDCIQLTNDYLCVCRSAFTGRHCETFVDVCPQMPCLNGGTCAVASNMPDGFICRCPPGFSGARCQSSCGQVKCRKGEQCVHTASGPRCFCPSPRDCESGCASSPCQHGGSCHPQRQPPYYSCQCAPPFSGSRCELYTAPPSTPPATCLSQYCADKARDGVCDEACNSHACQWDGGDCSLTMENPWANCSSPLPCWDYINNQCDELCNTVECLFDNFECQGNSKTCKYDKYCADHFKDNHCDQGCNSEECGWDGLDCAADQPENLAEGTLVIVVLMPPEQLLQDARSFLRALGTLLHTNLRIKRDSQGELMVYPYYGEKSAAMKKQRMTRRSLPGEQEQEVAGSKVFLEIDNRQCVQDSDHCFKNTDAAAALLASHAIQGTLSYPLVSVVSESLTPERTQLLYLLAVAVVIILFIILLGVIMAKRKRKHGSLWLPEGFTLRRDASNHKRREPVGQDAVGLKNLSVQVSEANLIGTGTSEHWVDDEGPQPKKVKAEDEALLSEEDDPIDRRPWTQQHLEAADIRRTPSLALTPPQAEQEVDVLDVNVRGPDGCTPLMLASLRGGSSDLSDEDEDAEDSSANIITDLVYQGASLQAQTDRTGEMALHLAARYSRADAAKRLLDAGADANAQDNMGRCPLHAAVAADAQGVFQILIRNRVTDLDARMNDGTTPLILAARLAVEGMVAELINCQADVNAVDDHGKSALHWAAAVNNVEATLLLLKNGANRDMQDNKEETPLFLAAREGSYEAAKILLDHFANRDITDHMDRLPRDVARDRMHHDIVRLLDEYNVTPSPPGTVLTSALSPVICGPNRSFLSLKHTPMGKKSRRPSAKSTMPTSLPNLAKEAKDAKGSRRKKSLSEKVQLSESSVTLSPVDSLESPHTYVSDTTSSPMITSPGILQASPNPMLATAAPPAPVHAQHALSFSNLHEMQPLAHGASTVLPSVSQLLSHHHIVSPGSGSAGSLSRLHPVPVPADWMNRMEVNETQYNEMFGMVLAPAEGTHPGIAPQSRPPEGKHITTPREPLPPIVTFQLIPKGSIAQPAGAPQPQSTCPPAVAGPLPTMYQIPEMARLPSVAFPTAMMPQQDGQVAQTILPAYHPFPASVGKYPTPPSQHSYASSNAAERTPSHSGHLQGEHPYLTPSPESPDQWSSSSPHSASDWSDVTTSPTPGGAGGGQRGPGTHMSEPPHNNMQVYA

`NCCCCCCNC(=O)[C@@H]1C[C@@H]2C(=O)N[C@@H](Cc3ccccc3)C(=O)N2[C@@H]1c1ccc(O)cc1`: the composite z-score is 1.38 in assay [1]; 0.757 in [2]; -0.0715 in assay [3]; -0.113 in assay [4]; 0.179 in [5]; 1.25 in [6]. For the same molecule, the composite z-score in [7] is 1.33; in assay [9] it was 0.422; in assay [10], -0.265; in assay [11], 0.914; in assay [15] it was 1.36; in [17] it was 0.635. For the same molecule, the composite z-score in assay [18] is 0.561; in assay [19] it was 0.164; in [20], -0.063. Besides, the z-score in assay [8] was 0.611 (inactive); in [12], -0.507 (inactive); in assay [13] it was -1.11 (inactive); in assay [14], -0.373 (inactive); in assay [16], 0.792 (inactive).
For `CCOC(=O)C[C@H]1[C@H](OC(=O)c2ccc(-c3ccccc3)cc2)[C@@H](NC(=O)c2ccccc2)c2cc(OCCCO)ccc2N1C(=O)c1ccccc1`, the composite z-score in [1] is -0.3; in assay [2], 0.707; in [3], 0.0216; in [4], 0.281; in [5], 0.741; in assay [6], 0.622. Besides, the composite z-score worked out at 0.773 in [7]; 0.515 in [9]; 0.201 in assay [10]; 1.35 in assay [11]; 1.69 in [15]; 0.0921 in assay [17]. Moreover, the values for the composite z-score in assay [18], in assay [19] and in assay [20] were -0.0461, 0.526 and -0.019, respectively. Moreover, the z-score in [8] was -0.867 (inactive); in assay [12], -1.08 (inactive); in [13] it was -1.94 (inactive); in assay [14] it was -0.596 (inactive); in assay [16], 2.17 (inactive).
Turning to `C=C(CCCC)/C(=C/C[C@H](OC(=O)c1ccncc1)c1ccc(CO)o1)c1cnc2ccccc2c1`, the composite z-score is -0.408 in assay [1]; 0.536 in [2]; -0.0332 in assay [3]; 0.941 in [4]; 1.41 in assay [5]; -0.185 in [6]. The composite z-score in [7] was 1.04; in assay [9] it was 0.761; in assay [10], 0.265; in assay [11], 1.56; in assay [15], 1.89; in assay [17] it was -0.0102. Also, the composite z-score in assay [18] was 1.19; in assay [19] it was 1.09; in assay [20], 0.0221. The z-score was -0.587 (inactive) in assay [8]; 3.23 (inactive) in assay [12]; -1.99 (inactive) in [13]; -0.516 (inactive) in assay [14]; 0.74 (inactive) in assay [16].
With `COc1ccc([Si](C)(C)[C@H]2[C@H](CCO)O[C@@]3(C(=O)N(Cc4ccc(N5C(=O)c6cccc7cccc5c67)cc4)c4ccccc43)[C@@H]2C)cc1`, the composite z-score was 0.633 in assay [1]; -0.213 in assay [2]; -0.0692 in assay [3]; -0.397 in assay [4]; -0.831 in assay [5]; 1.1 in [6]. In addition, the composite z-score is 0.657 in assay [7]; 0.025 in assay [9]; -0.261 in assay [10]; 0.126 in [11]; 0.589 in assay [15]; -0.169 in [17]. The composite z-score in assay [18] is -0.688; in [19] it was -0.601; in [20], -0.272. The z-score is -4.45 (inactive) in assay [8]; 0.341 (inactive) in assay [12]; 0.472 (inactive) in assay [13]; 26 (active) in assay [14]; 2.02 (inactive) in assay [16].
For `Cc1ccc(S[C@]2(C(=O)NCCN3CCOCC3)CC(=O)N(Cc3cc(C(F)(F)F)cc(C(F)(F)F)c3)[C@@H]2c2ccc(CO)cc2)cc1`, the composite z-score in assay [1] was 0.62; in assay [2] it was -0.439; in [3], -0.15; in assay [4] it was -1.35; in [5], -1.26; in [6], 1.04. In addition, the composite z-score in assay [7] is -0.382; in assay [9], -0.341; in [10], -0.0632; in assay [11], 1.24; in assay [15], 1.47; in assay [17], -0.136. Moreover, the composite z-score was -0.984 in assay [18], -0.54 in assay [19] and -0.252 in [20]. The z-score in [8] is -1.67 (inactive); in assay [12], -1.03 (inactive); in [13], -3.43 (inactive); in assay [14], -2.07 (inactive); in assay [16] it was 0.611 (inactive).
